Data: PubChem BioAssay AID1159580 (chemical genetic matrix, 2015)
Screen size: about 5,500 compounds; about 2,000 (36%) were called active. Another 18% or so got no clear call; they are omitted. Cut-off read from the data, not from the text of the source: active = normalized growth mostly below about 0.91 (no sharp cut-off); inconclusive = no clear call, values can overlap the other calls; inactive = mostly above about 0.92. This is one part of the list.

Assay: chemical genetic growth profiling, strain panel (AID 1159580);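 note: tested at 20 µM; growth read once vehicle control cultures reached saturation at 30 °C; 1 = growth at the plate median or of vehicle wells; lower values mean less growth of the strain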
Conditions: S. cerevisiae deletion strains, growth OD

Measured: normalized growth

NCCNS(=O)(=O)c1cccc2cnccc12
inactive: locus YAL040C, strain CLN3, stronger effect = lower value 1.02 | locus YCL061C, strain MRC1 (second series), stronger effect = lower value 1.01 | locus YDR363W, strain ESC2, stronger effect = lower value 0.973 | locus YER002W, strain NOP16, stronger effect = lower value 0.988 | locus YGR078C, strain PAC10, stronger effect = lower value 0.968 | locus YGR229C, strain SMI1, stronger effect = lower value 0.972 | locus YNL128W, strain TEP1, stronger effect = lower value 0.986 | locus YNL153C, strain GIM3, stronger effect = lower value 1.05 | locus YNL175C, strain NOP13, stronger effect = lower value 0.958 | locus YNL197C, strain WHI3, stronger effect = lower value 0.917 | locus YNL224C, strain SQS1, stronger effect = lower value 0.98 | locus YNL322C, strain KRE1, stronger effect = lower value 0.98 | locus YOR083W, strain WHI5 (second series), stronger effect = lower value 0.923 | locus YPL241C, strain CIN2, stronger effect = lower value 0.998
